Assay results as given in PubChem BioAssay AID1285 (Columbia University Molecular Screening Center, 2008).
In all, about 190,000 compounds went through this assay and about 1,600 (0.84%) were called active.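 The calls were made as follows: active = inhibition above a set limit, derived from the sample mean plus 3 SD (cut at about 45% in these data); inconclusive = one replicate passes the limit while the other fails; inactive = the rest.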 This excerpt belongs to a sample that is enriched for actives.

Assay: APP 5'UTR translational reporter suppression – APP 5'UTR luciferase, SH-SY5Y cells, primary screen (AID 1285)
Details: SH-SY5Y APP 5'UTR-luciferase reporter, luminescence; at 2 µM; hits give high values

Compound	inhibition
COc1ccc(CS(=O)/C(Cl)=C(/Cl)C(=O)Nc2ccc(OC)nc2)cc1 (stereo not drawn)	94% (active)
O=C(Nc1ccon1)c1sc2ccccc2c1Cl	-68.6% (inactive)
Cc1ccc(/C=N/NC(=O)COc2ccccc2-c2ccccc2)cc1	97% (active)
O=C(NCc1ccccc1)C1=C[C@@H](c2ccc(C(F)(F)F)cc2)C[C@@H](OCc2ccc(CO)cc2)O1	-9.6% (inactive)
CC1=NN(C(=O)CCc2ccccc2O)C(O)(C(F)(F)F)C1 (stereo not drawn)	8.6% (inactive)
Cc1ccc(CCC(=O)Nc2ncc(Cc3cc(Cl)ccc3Cl)s2)o1	94.1% (active)
CCN(CC)C(=O)CS(=O)CC(=O)Nc1cc(OCCOC)c(Cl)cc1Cl (stereo not drawn)	-14% (inactive)
CCc1ccc(CNC(=O)C2CC(=O)N(CCc3ccc(C)cc3)C2)cc1 (stereo not drawn)	50.9% (active)
O=C(Nc1ccccc1Cl)c1ccc2nsnc2c1	-80.7% (inactive)
Cn1c(CCC(=O)Nc2ccccc2F)nnc1SCC(=O)Nc1ccccc1Cl	-2.1% (inactive)
CCOC(=O)C1=C(c2ccc(OC)cc2)C(=O)c2ccccc2C1=O	59.6% (active)
CCOc1cc(N2CCOCC2)c(OCC)cc1NC(=O)C1=NN(c2cccc(C)c2)C(=O)CC1	-5.2% (inactive)
CN1CCN(C(=O)/C(=C\c2cccs2)NC(=O)c2cccs2)CC1	-8.2% (inactive)
CC(=O)N1c2ccccc2N(Cc2ccc([N+](=O)[O-])cc2)C(=O)C1(C)C	-12.9% (inactive)
Cc1cc(C(=O)NNC(=O)CCC2CCCCC2)c(C)o1	-4% (inactive)
Cc1ccc(C(=O)NN(CCC#N)C2=NS(=O)(=O)c3ccccc32)cc1	-1.1% (inactive)
COc1cc2nc(CN(C)Cc3ccc(F)cc3)[nH]c(=O)c2cc1OC	-10.3% (inactive)
O=C(COC(=O)c1cc(-c2cccs2)nn1-c1ccccc1)Nc1cc([N+](=O)[O-])ccc1Cl	-13.5% (inactive)
COCCN(C(=S)Nc1ccccc1OC)C1CCN(C(C)C)CC1	-3.7% (inactive)
Cc1ccc(-c2cc(=O)c3ccc(Cl)cc3[nH]2)cc1	-13.4% (inactive)
O=C(COc1cc(Cl)c(Cl)cc1Cl)NCCc1ccccn1	1.4% (inactive)

Compound	inhibition
Cc1ccc(CNC(=O)C2CC(=O)N(C3CCCCCCC3)C2)cc1 (stereo not drawn)	-17.8% (inactive)
C/C(=N\NC(=O)Cc1ccc(F)cc1)c1ccc(F)cc1	10.7% (inactive)
CSc1nc(-c2ccccc2)nc(C(Cl)Cl)n1	48.7% (active)
CC(=O)Nc1ccc(S(=O)(=O)N2CCN(C3CCCCCCC3)CC2)cc1	-4.6% (inactive)
CCCc1nc(SCC(=O)Nc2ccc(S(=O)(=O)N(C)C)cc2)c2ccccc2n1	-11.7% (inactive)
O=C(COc1ccc(Cl)cc1[N+](=O)[O-])N1CCCCC1	-4% (inactive)
O=C(N/N=C/c1ccc2c(c1)OCO2)c1ccc(Cn2cc([N+](=O)[O-])cn2)o1	-17.9% (inactive)
O=C(Cc1cccs1)N(CC1CCCO1)C1(C(=O)NC2CCCCC2)CCCCC1 (stereo not drawn)	-11.4% (inactive)
CC(Oc1ccccc1)C(=O)NN1Cc2ccccc2C1=N (stereo not drawn)	-15% (inactive)
CCCCn1nc(C(=O)Nc2ccc(S(=O)(=O)Nc3ncccn3)cc2)c2ccccc2c1=O	-36.5% (inactive)
CCN(C(=O)CSc1nc2ccccc2n1CC)C1CCS(=O)(=O)C1 (stereo not drawn)	-8% (inactive)
Cc1cc(C)c2c3c(sc2n1)C(c1ccccc1)C(C#N)=C(N)O3 (stereo not drawn)	7.5% (inactive)
O=C(O)c1ccc(N/N=C/c2cn(-c3ccccc3)nc2-c2cccs2)cc1	-140% (inactive)
CCOC(=O)c1c(C)[nH]c(=S)c(C#N)c1-c1ccccc1	17.1% (inactive)
CSCC[C@H](NC(=O)NC1CCCC1)C(=O)O	20.9% (inactive)
COc1ccc(Cc2n[nH]c(=S)n2NC(=O)Nc2ccc(C)cc2)cc1	-47.2% (inactive)
O=C(CN1CCN(S(=O)(=O)c2ccc(F)cc2)CC1)Nc1ccccc1F	-2% (inactive)
CC(C)N1CCC(=NNc2ccc([N+](=O)[O-])cc2S(=O)(=O)N2CCOCC2)CC1	16.2% (inactive)
O=c1c2cc3c(=O)n(CC4CCCO4)c(=O)c3cc2c(=O)n1CC1CCCO1 (stereo not drawn)	-21.8% (inactive)
Cc1cc(N2CCN(C)CC2)nc2ccc(NC(=S)N3CCOCC3)cc12	-5.6% (inactive)
CCOC(=O)CN/C=C(\C#N)c1ccc(F)cc1	-29.3% (inactive)

Compound	inhibition
CCOC(=O)CSC1=C(C#N)C(c2sccc2C)CC(=O)N1 (stereo not drawn)	93.4% (active)
O=C(c1snnc1-c1ccccc1)N1CCOCC1	-16.4% (inactive)
Cc1ccc(C(=O)NC(C)c2ccccc2)cc1Br (stereo not drawn)	25.6% (inactive)
COc1ccc(C(=O)Nc2ccccc2C(=O)N/N=C/c2ccccc2OC)cc1	-8.9% (inactive)
CCOc1ccccc1C(=O)NCc1ccco1	-2.6% (inactive)
CCCOc1ccccc1C1CC(=O)Nc2cc3c(cc21)OCO3 (stereo not drawn)	92.3% (active)
CCC1(CC)NC(=O)N(CC(=O)OCC(=O)NC(=O)c2ccccc2)C1=O	5.8% (inactive)
CC(C)(C)NC(=O)C(=O)NCc1ccncc1	-1.4% (inactive)
COc1ccc(-n2nnnc2-c2nc3ccccc3s2)cc1	-237% (inactive)
CCCn1c(NC(=O)C23CC4CC(CC(O)(C4)C2)C3)nc2ccccc21	9% (inactive)
CSc1nc(C)cc(SC(C(C)=O)C(=O)Nc2ccccc2)n1 (stereo not drawn)	-17.5% (inactive)
Cc1[nH]c2ccccc2c1/C=N\NC(=O)Cn1nnc(-c2ccccc2)n1	-1.1% (inactive)
Cc1c(Cl)c([N+](=O)[O-])nn1Cc1ccc(C(=O)N/N=C\c2cc(Cl)ccc2O)o1	68.5% (active)
Cn1nnc(NC(=O)CSc2ncn[nH]2)n1	53.1% (active)
CSc1ccc(C(=O)C2CCCN(C(=O)c3ccc(C)nc3)C2)cc1 (stereo not drawn)	-16.6% (inactive)
CCOC(=O)N1CCN(S(=O)(=O)c2ccc(C(=O)Nc3ccc(F)cc3F)cc2)CC1	92.2% (active)
Cc1cc(C(=O)OCC(=O)NCc2ccco2)c(C)n1-c1ccccc1	60.8% (active)
COc1ccc2nc(Nc3nc4ccc(NC(C)=O)cc4s3)sc2c1	-20.2% (inactive)
COc1ccc(CCNS(=O)(=O)c2ccc(C(=O)NCc3ccco3)cc2)cc1OC	-8.6% (inactive)
Cc1cc(NC(=O)COC(=O)COc2ccc(Cl)cc2C)c([N+](=O)[O-])cc1C	8.7% (inactive)
Cc1[nH]c2ccccc2c1C(=O)COC(=O)C(C)C	-8.5% (inactive)
